Test results: PubChem BioAssay (NCATS)
Results filed as inconclusive are left out. Calls of active or inactive are those of the source. Calls follow the shape of the dose curve; as a rule, active = well fitted curve in the direction sought with a large enough effect; inconclusive = small, poorly fitted or top-dose-only effect, or another doubt; inactive = no such curve, though single readings can be large; an effect the other way counts as inactive or inconclusive.

What was measured:
[1] = tested on: C33A; assay: Primary qHTS to identify gynecologic anti-cancer compounds using libraries of approved drugs and bioactive compounds (AID 1345084); details: Gynecologic cancer cell panel viability, ATPlite luminescence, 48 h; series mostly up to 57.5 µM; also: % is scaled to controls: 0 for no effect and ±100 for the full control effect; nearly all actives have a fitted effect of over 55% in size
How it was run: (§1)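 Cells, 1,000 per well, plated 16 h, then exposed 48 h at 37 C to compounds. Viability by ATPlite luminescence after 15 min at room temperature.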

[2] = tested on: CAOV3; assay: as above; details: Gynecologic cancer cell panel viability, ATPlite luminescence, 48 h; series mostly up to 57.5 µM
How it was run: as §1

[3] = tested on: CASKI; assay: as above; details: Gynecologic cancer cell panel viability, ATPlite luminescence, 48 h; series mostly up to 57.5 µM
How it was run: as §1

[4] = tested on: Es-2; assay: as above; details: Gynecologic cancer cell panel viability, ATPlite luminescence, 48 h; series mostly up to 57.5 µM
How it was run: as §1

[5] = tested on: HeLa; assay: as above; details: Gynecologic cancer cell panel viability, ATPlite luminescence, 48 h; series mostly up to 57.5 µM
How it was run: as §1

[6] = tested on: Hek293T; assay: as above; details: Gynecologic cancer cell panel viability, ATPlite luminescence, 48 h, control line for the selectivity index; series mostly up to 57.5 µM
How it was run: as §1

[7] = tested on: JEG-3; assay: as above; details: Gynecologic cancer cell panel viability, ATPlite luminescence, 48 h; series mostly up to 57.5 µM
How it was run: as §1

[8] = tested on: OV90; assay: as above; details: Gynecologic cancer cell panel viability, ATPlite luminescence, 48 h; series mostly up to 57.5 µM
How it was run: as §1

[9] = tested on: PA-1; assay: as above; details: Gynecologic cancer cell panel viability, ATPlite luminescence, 48 h; series mostly up to 57.5 µM
How it was run: as §1

[10] = tested on: SKOV3; assay: as above; details: Gynecologic cancer cell panel viability, ATPlite luminescence, 48 h; series mostly up to 57.5 µM
How it was run: as §1

[11] = tested on: Tov-21-G; assay: as above; details: Gynecologic cancer cell panel viability, ATPlite luminescence, 48 h; series mostly up to 57.5 µM
How it was run: as §1

[12] = tested on: Tov112D; assay: as above; details: Gynecologic cancer cell panel viability, ATPlite luminescence, 48 h; series mostly up to 57.5 µM
How it was run: as §1

[13] = Drug repurposing screens with cells derived from glioblastoma tumor samples (AID 1345199); details: GBM patient neurospheres viability, ATP luminescence, 48 h; also: nearly all actives have a fitted effect of over 40% in size; also: potency is read from the fitted curve at half-maximal effect; as to activity, negative = cell killing: % is scaled to controls: 0 for no effect and ±100 for the full control effect
How it was run: (§2)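 Primary testing used CD133+ neurospheres from four GBM patients, seven concentrations, 48 h exposure and ATP-based viability; confirmation added three slower-growing patient lines.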

[14] = tested on: astro; assay: as above; details: viability, ATP luminescence, 48 h; series mostly up to 45.9 µM
How it was run: as §2

[15] = tested on: WaGa; assay: qHTS assay to identify novel small-molecules to repurpose for Merkel cell carcinoma treatment (AID 1296009); details: MCC and control cell lines, CellTiter-Glo viability, 72 h; series mostly up to 46 µM; also: potency is read from the fitted curve at half-maximal effect; nearly all actives have a fitted effect of over 60% in size
How it was run: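 Cell viability, measured as CellTiter-Glo luminescence, was normalized between DMSO and no-cell wells. The cells had been exposed to 8- or 11-point compound dilutions for 72 hr at 37 degree celsius.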

[16] = at 45.9 µM (top of the series), tumour line B
[17] = at 46.1 µM (top of the series), tumour line C

CC1=C(/C=C/C(C)=C/C=C/C(C)=C/C(=O)O)C(C)(C)CCC1
inactive: Potency [1] | Potency [2] | Potency [3] | Potency [4] | Potency [5] | Potency [6] | Potency [7] | Potency [8] | Potency [9] | Potency [10] | Potency [11] | Potency [12] | activity, negative = cell killing [13, 16] -21.7% | activity, negative = cell killing ([13]; at 45.9 µM (top of the series), tumour line D) -18.7% | activity, negative = cell killing [13, 17] -15.9%

CC1=C(CC(=O)O)c2cc(F)ccc2/C1=C\c1ccc(S(C)(=O)=O)cc1
inactive: Potency [1] | Potency [3] | Potency [4] | Potency [5] | Potency [6] | Potency [7] | Potency [8] | Potency [9] | Potency [10] | Potency [11] | Potency [12] | Potency [14]

O=C1Nc2ccc(Cl)cc2[C@@](C#CC2CC2)(C(F)(F)F)O1
active: Potency ([13]; tumour line A) 17.8 µM
inactive: Potency [1] | Potency [2] | Potency [3] | Potency [4] | Potency [5] | Potency [6] | Potency [7] | Potency [8] | Potency [9] | Potency [10] | Potency [11] | Potency [12] | activity, negative = cell killing [13, 16] -20.8% | activity, negative = cell killing [13, 17] -5.83%

Cc1c(O)cccc1C(=O)N[C@@H](CSc1ccccc1)[C@H](O)CN1C[C@H]2CCCC[C@H]2C[C@H]1C(=O)NC(C)(C)C
inactive: Potency [3] | Potency [4] | Potency [5] | Potency [6] | Potency [7] | Potency [8] | Potency [9] | Potency [11] | Potency [12] | activity, negative = cell killing [13, 17] 0.268%
active: Potency ([13]; tumour line A) 6.31 µM | Potency ([13]; tumour line B) 11.2 µM | Potency ([13]; tumour line D) 20 µM | Potency [14] 35.5 µM

CN1CCN(C2Cc3ccccc3Sc3ccc(Cl)cc32)CC1 (centres undefined)
active: Potency [15] 23.7 µM | Potency [14] 22.4 µM
inactive: Potency [1] | Potency [3] | Potency [4] | Potency [5] | Potency [6] | Potency [7] | Potency [9] | Potency [11] | Potency [12]

CNCCCC1c2ccccc2C=Cc2ccccc21
inactive: Potency [1] | Potency [5] | Potency [7] | Potency [10] | activity, negative = cell killing ([13]; at 20 µM (top of the series), tumour line C) 3.37%
active: Potency ([13]; tumour line A) 6.31 µM

COC(=O)C1=C(C)NC(C)=C(C(=O)OC)C1c1ccccc1[N+](=O)[O-]
inactive: Potency [1] | Potency [2] | Potency [3] | Potency [4] | Potency [6] | Potency [7] | Potency [8] | Potency [9] | Potency [10] | Potency [11] | Potency [12]
